Compound activity deposited in PubChem by National Center for Advancing Translational Sciences (NCATS).
A selection: hits, their analogues and other compounds. The true share with any hit is near 10%.
BAZ2B inh – qHTS Assay for Inhibitors of BAZ2B. Bromodomain adjacent to zinc finger domain protein 2B (Homo sapiens), Q9UIF8. AlphaScreen BAZ2B-H3K14Ac peptide displacement. 360,000 compounds, 4.4% hits. AID 504333, 2011. Potency, µM (highest dose often 114 µM), for the others: at the highest dose activity change, negative = inhibition, usual class: inhibitors; note: potency is the fitted concentration of half-maximal effect; % is set by controls: 0 for no effect and ±100 for the full control effect; nearly all actives have a fitted effect of over 60% in size
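In this displacement format the biotinylated H3(5-23) peptide acetylated at Lys14 serves as ligand at 50 nM, with BAZ2B at 50 nM in PBS pH 7.4 containing 0.01% Tween-20. Donor and acceptor beads are 10 ug/mL final.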
HP1b binding inh – HTS for Inhibitors of HP1-beta Chromodomain Interactions with Methylated Histone Tails | Chromobox protein homolog 1 (Homo sapiens), P83916 | AlphaScreen HP1-beta / biotin-H3K9me3 peptide binding | Potency, µM (top dose mostly 114 µM), for the others: top-dose activity change, negative = inhibition, hits mostly inhibitors | 390,000 compounds, 0.56% hits | AID 540317, 2011; note: potency is the fitted concentration of half-maximal effect; nearly all actives have a fitted effect of over 70% in size
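Compound inhibition of the preformed complex between 50 nM HP1-beta and 50 nM biotinylated H3K9me3 peptide was read by AlphaScreen. Buffer was PBS pH 7.4 with 0.01% Tween-20. Incubations ran 30 min at room temperature, with 10 ug/mL donor/acceptor beads.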
CtBP-E1A blk – qHTS Assay for Inhibitors of the CtBP/E1A Interaction. AlphaScreen GST-E1A/His-CtBP binding, 1536-well; stronger effect = lower value. activity change, % (concentration not given with the values). 340,000 compounds, 0.49% hits. AID 651724, 2012; in the data active = activity change below about -65%; inconclusive = mostly about -30% to -63%; note: % is set by controls: 0 for no effect and ±100 for the full control effect
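Homogeneous bead-based format: GST-tagged E1A captured on glutathione donor beads, His-tagged CtBP on nickel acceptor beads; compounds precede bead addition by 2 h at 37 °C.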
Six1-Eya2 inh – qHTS Assay for Inhibitors of the Six1/Eya2 Interaction | Homeobox protein SIX1 (Homo sapiens) + Protein phosphatase EYA2 (Homo sapiens), … | activity change, % (no concentration beside the values) | 360,000 compounds, 0.56% hits | AlphaScreen GST-Six1/His-Eya2 binding, biochemical; stronger effect = lower value; in the data active = activity change below about -65%; inconclusive = mostly about -30% to -63%; note: % is set by controls: 0 for no effect and ±100 for the full control effect
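AlphaScreen with GST-Six1 and His-Eya2 (5X mix: 250 nM and 500 nM), glutathione donor and nickel acceptor beads; buffer 50 mM Tris pH 8.0, 300 mM NaCl, 1 mM TCEP; 1 h at 37 C in the dark.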
G9a block – qHTS Assay for Inhibitors of Histone Lysine Methyltransferase G9a; Histone-lysine N-methyltransferase EHMT2 (Homo sapiens), Q96KQ7; G9a H3K9 monomethylation, AlphaScreen, 2 h; Potency, µM (doses to about 102 µM), for the others: top-dose activity, negative = inhibition, usual class: inhibitors; 350,000 compounds, 8.8% hits; note: potency is the fitted concentration of half-maximal effect; % is set by controls: 0 for no effect and ±100 for the full control effect; nearly all actives have a fitted effect of over 75% in size
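AlphaScreen read-out: biotin-H3K9 peptide (500 nM) methylation by 20 nM enzyme with 20 uM SAM, 2 h at room temperature after 15 min compound preincubation; anti-monomethyl H3K9 antibody plus donor/acceptor beads, 10 min dark.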
JMJD2A Tudor inh – qHTS Assay for Inhibitors of JMJD2A-Tudor Domain; Potency, µM (highest dose often 114 µM), for inactives: top-dose activity change, negative = inhibition, usual class: inhibitors; 390,000 compounds, 4.4% hits; Lysine-specific demethylase 4A (Homo sapiens), O75164; AID 504339, 2011; AlphaScreen JMJD2A-Tudor / H3K4me3 peptide binding; note: potency is the fitted concentration of half-maximal effect; % is set by controls: 0 for no effect and ±100 for the full control effect; nearly all actives have a fitted effect of over 50% in size
* = called active by the depositor; ? = inconclusive; · = no result given; ! = a repeat was not active; [ ] = remark or other dose. Unless noted, calls come from the whole dose curve; as a rule, active = well fitted inhibition curve with a large enough effect; inconclusive = small, poorly fitted or top-dose-only effect; inactive = no such curve, though single readings can be large or run the other way.

SMILES | BAZ2B inh | HP1b binding inh | CtBP-E1A blk | Six1-Eya2 inh | G9a block | JMJD2A Tudor inh
O=C(O)c1cc(C(=O)O)cc(N2C(=O)CSC2=S)c1 | ? | -8.4% | 11.2 | -12.3 | 17.8µM* | 4.0%
COc1cc(C2SCCS2)cc(Br)c1Oc1ncccc1[N+](=O)[O-] | ? | ? | -19.7 | -24.2 | 10µM* | ?
CCC(=O)Nc1ccc(C2=Nn3c(nnc3C(C)C)SC2)cc1 | 2.3% | -12.4% | 4.7 | 6.3 | 14.1µM* | -1.3%
COCCNC(=O)C(OC(=O)c1cc2oc(C)cc2n1C)C(C)C (centres undefined) | 79.4µM* | 24.0% | 2.1 | -2.2 | ? | -15.0%
COCCn1cc(C(=O)NCCN(C)C)c2c3ccccc3n(C)c2c1=O | 0.1% | 24.1% | · | 1.9 | 7.4% | -9.4%
O=S(=O)(Nc1cc(S(=O)(=O)N2CCCC2)ccc1O)c1ccc(Cl)s1 | -26.4% | 5.7% | -4.5 | 8.9 | 56.2µM* | -10.3%
O=C(COc1ncnc2ccc(Br)cc12)NC1CCCC1 | -4.5% | 19.9% | -24.3 | 1.1 | ? | -3.4%
CC1CCc2c(sc(NC(=O)COC(=O)C3CCCO3)c2C#N)C1 (centres undefined) | -13.4% | 34.0% | 14.7 | 3.2 | 25.8% | -9.7%
CC(=O)c1sc(NCc2ccccc2)nc1C | ? | 16.5% | -4.4 | 8.8 | 70.8µM* | -16.6%
CC[n+]1c(/C=C2/C=C(C)CC(C)C2)sc2ccccc21 (centres undefined) | ? | -4.2% | 1.5 | 3.4 | 7.94µM* | 31.6µM*
C(=N\N1CCN(C2c3ccccc3-c3ccccc32)CC1)/c1cccnc1 | 39.8µM* | ? | ? | ? | 40.4%[0.501 µM] | 56.2µM*
COc1cc(OC)c2c(-c3cccc(-c4ccc(N(C)C)cc4)c3)cc(=O)oc2c1 | · | ? | ? | ? | 8.91µM* | 10µM*
CCNC(=S)N1CCc2cc(OC)c(OC)cc2C1COc1ccc(OC)cc1 (centres undefined) | ? | 4.4% | -15.2 | -15.3 | 50.1µM* | ?
Cc1nc2ccc(S(=O)(=O)CCC(=O)Nc3ccc(F)cc3C)cc2s1 | -2.8% | -10.5% | · | · | 4.47µM* | 70.8µM*
COc1ccc(N2CCN(C(=O)Cc3nn(C)c(=O)c4ccccc34)CC2)cc1 | 11.8% | 9.6% | 2.3 | -8.3 | 35.5µM* | -10.2%[57.1 µM]
O=C(COc1ccc(Cl)cc1)Nc1nnc(S(=O)(=O)N2CCCCCC2)s1 | 1.78µM*! | ? | 5.5 | 7.3 | 3.16µM*! | 10µM*!
CCn1cc(S(=O)(=O)c2cccc(Cl)c2)c(=O)c2cc(F)c(N3CCC(C)CC3)cc21 | 1.7% | 18.0% | · | · | 4.6%[59 µM] | -15.8%
O=C(NC(=S)Nc1ccc(S(=O)(=O)Nc2nccs2)cc1)c1ccc(F)cc1 | ? | -23.6% | -24.4 | -0.2 | 10µM* | -33.6%
O=c1cc(NCCO)c2ccccc2o1 | 0.1% | 25.2% | 4.6 | -0.5 | 4.5% | 0.0%
N[C@@H](C(=O)O)c1ccc(O)c(C(=O)O)c1 | · | 24.8% | · | · | · | -24.1%
NCC(c1ccco1)c1c[nH]c2ccccc12 (centres undefined) | -8.5% | 14.1% | 5.1 | -4.6 | -5.3%[59 µM] | -22.6%
Cc1c(C(=O)N(Cc2cccc(Cl)c2)Cc2ccco2)oc2ccccc12 | 41.9% | 89.1% | · | · | 34.0%[59 µM] | 28.1%
COC1=C(Nc2ccc(O)cc2)C(=O)c2ccccc2C1=O | 39.8µM* | 50.1µM* | ? | ? | 28.2µM* | 44.7µM*
CC(C)(C)OC(=O)C[C@H]1C/C=C\C[C@H](CC(=O)N[C@H](CO)Cc2ccccc2)C(=O)N2CCC[C@@H]2COC1=O | · | 42.5% | 8.0 | 8.2 | · | -15.5%
